Among the data in PubChem BioAssay AID624117 (National Center for Advancing Translational Sciences (NCATS), 2012) are Potency values, retold here.

Results filed as inconclusive are left out. Where a call stands in place of a potency, no number is given. Calls of active or inactive are those of the source. Calls come from the whole dose curve; as a rule, active = well fitted curve in the direction sought with a large enough effect; inconclusive = small, poorly fitted or top-dose-only effect, or another doubt; inactive = no such curve, though single readings can be large or run the other way.
Potency is the fitted concentration of half-maximal effect.

The nature of this assay: qHTS Assay for Rab9 Promoter Activators: Hit Validation Using Renilla Luciferase Read-Out. The note with it: Huh7 NPC1 promoter Renilla luciferase reporter, 24 h; series mostly up to 76.9 µM. The gist of the method: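 Huh7 cells stably carrying NPC promoter-luciferase, 1,500 cells/well, exposed to compound for 24 h at 37 deg C. Luminescence read 10 min after […] addition; validation of firefly-read primary hits.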
For `Cc1noc(/C=C/N(C)C)c1S(=O)(=O)N1CCCC(C(=O)N2CCCCC2)C1` (centres undefined), the Potency entry was “inactive”.
Then `CCc1cc(C(=O)Nc2ccccc2)cs1`, with “inactive”; and `CCCCn1c(Nc2ccc(OC)cc2)nc2ccccc21`, with “inactive”; and `COc1ccc(/C=C\c2onc(C)c2S(=O)(=O)N2CCC(C(=O)NCCC(C)C)CC2)cc1`, with “inactive”.
The result for `O=C(CSc1nnc(-c2ccccc2)o1)Nc1ccccc1F` reads “inactive”; that for `Cc1ccc(NC(=O)c2ncc(Cl)c(Cl)c2Cl)cc1C`, “inactive”.
For `O=C(NC(=S)Nc1ccc(CN2CCCCC2)cc1)c1cc2ccccc2o1`, the Potency entry is “inactive”.
Turning to `Cn1c(CCN2CCN(c3ccccc3)CC2)nc2cc(NC(=O)c3ccco3)ccc21`, the Potency result is “inactive”.
The result for `Cc1ccc(NC(=O)c2c(O)c3ccccc3n(C)c2=O)nc1` reads “inactive”; that for `COC(=O)c1ccccc1S(=O)(=O)NNC(=O)Nc1ccccc1`, “inactive”.
Then `O=C(COC(=O)c1ccc(-c2nnc(-c3ccccc3)o2)cc1)c1ccccc1`, with “inactive”; and `Cc1ccc(C(=O)c2cn[nH]c2-c2ccccc2O)cc1`, with “inactive”.
Then `O=C(CCc1cccc(Cl)c1)NC1CCCN(Cc2ccccc2F)C1` (centres undefined), with “inactive”; and `COc1ccc(NC(=O)Nc2ccc(Cc3ccncc3)cc2)cc1OC`, with “inactive”.
On to `CC(C)CC(=O)N1CCN(c2ccc(NC(=O)c3ccco3)cc2)CC1`, for which the Potency entry is “inactive”.
Consider `CCOC(=O)C1(Cc2cccc(Cl)c2)CCCN(C(=O)CCSC)C1` (centres undefined), for which the Potency result is “inactive”.
The result for `COc1ccc2oc(=O)c(C(=O)NC(C)c3ccccc3)cc2c1` (centres undefined) reads “inactive”.
The result for `COC(=O)c1ccccc1NC(=O)c1ccc(-c2ccc(Br)cc2)o1` reads “inactive”; that for `CCOC(=O)CSc1nc2cc3c(cc2cc1C#N)OCO3`, “inactive”; that for `CC1CCCN(C(=S)Nc2ccc(Nc3ccccc3)cc2)C1` (centres undefined), “inactive”.
Consider `Cc1cc(C)cc(N(CC(=O)NC2CCCC2)C(=O)CNC(=O)c2ccco2)c1`, for which the Potency entry is “inactive”.
The result for `NCCOc1ccccc1-c1ccccc1` reads “inactive”.
Regarding `COc1cccc(NC(=O)CN2C(=O)CSc3ccc(S(=O)(=O)N4CCC(C)CC4)cc32)c1`, the Potency entry was “inactive”.
The result for `O=C(CSc1ncccn1)Nc1cccc2ccccc12` reads “inactive”.
As to `COc1ccccc1C(=O)Nc1nnc(SCC(=O)NC2CCCC2)s1`, the Potency result was “inactive”.
Regarding `Cc1[nH]n(-c2cccc3ccccc23)c(=O)c1/C=N/c1sc2c(c1C#N)CCC2`, the Potency result was “inactive”.
In the case of `CC(C)(C)C(=O)NC(=S)Nc1ccccc1F`, the Potency entry was “inactive”.
The result for `Cc1csc(NC(=O)CSc2nnc(-c3ccncc3)o2)n1` reads “inactive”; that for `COCCNC(=O)CN1C(=O)NC(c2ccccc2)(c2ccccc2)C1=O`, “inactive”.
Then `O=C(Nc1ccc(-c2nc3cccnc3s2)cc1)c1ccc(Cl)nc1`, with “inactive”.
`Cc1cc(C)c2c(N)c(C(=O)Nc3ccc([N+](=O)[O-])cc3)sc2n1`: the Potency result was “inactive”.
Then `NNC(=O)c1cccc(S(=O)(=O)Nc2cc(Cl)ccc2Cl)c1`, with “inactive”.
Then `Cn1c(SCc2ccccc2)nnc1-c1cnccn1`, with “inactive”; and `Cc1cccc(C)c1NC(=O)Nc1cccs1`, with “inactive”; and `COc1cccc(CNC(=O)CN(c2cc(C)cc(C)c2)S(=O)(=O)c2c(C)noc2C)c1`, with “inactive”.
The result for `Cc1ccc(S(=O)(=O)N2CCN(c3cnn(C)c(=O)c3Cl)CC2)cc1` reads “inactive”.
For `CN(C)C(=O)[C@H]1C[C@H]1[C@@H](O)[C@H](CO)NC(=O)[C@H](COCc1ccccc1)NC(=O)OC(C)(C)C`, the Potency entry was “inactive”.
In the case of `CC(=O)c1c(C)[nH]c(C(=O)Nc2cccc(S(=O)(=O)N(C)C)c2)c1C`, the Potency is 26 µM (active).
The result for `CC(Sc1ncnc2c1cnn2-c1ccccc1)C(=O)Nc1ccc(N2CCOCC2)cc1` (centres undefined) reads “inactive”.
